Unmarked numbers belong to inactive results.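 Rule for the calls: active = MAPPIT score above the 99th percentile of random reference set scores in the same batch; inactive = at or below it.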
Tests used:
Assay in all cases: MAPPIT interaction score (arbitrary units); higher = stronger binary interaction signal, active = hit call of the paper
CG4325 = settings: MAPPIT configuration: N-N; pair source set: DPIM
CG4789 = settings: MAPPIT configuration: N-N; pair source set: Lit-BS-16
PVRAP = settings: MAPPIT configuration: N-N; pair source set: Lit-BS-16
CG4860 = settings: MAPPIT configuration: N-N; pair source set: Curagen_high_conf
CG4360 = settings: MAPPIT configuration: N-N; pair source set: Curagen_low_conf
CG4707 = settings: MAPPIT configuration: N-N; pair source set: Curagen_high_conf
CG43325 = settings: MAPPIT configuration: N-C; pair source set: screen_4
caup = settings: MAPPIT configuration: N-N; pair source set: screen_1
CG4617 = settings: MAPPIT configuration: N-N; pair source set: Curagen_high_conf
CG4853 = settings: MAPPIT configuration: N-N; pair source set: Curagen_low_conf
CG46280 = settings: MAPPIT configuration: N-C; pair source set: screen_4
CG5062 = settings: MAPPIT configuration: N-N; pair source set: Curagen_low_conf
slmo = settings: MAPPIT configuration: N-N; pair source set: Curagen_high_conf
CG4884 = settings: MAPPIT configuration: N-N; pair source set: Finley_Y2H
CG44837 = settings: MAPPIT configuration: N-N; pair source set: Curagen_low_conf
CG4511 = settings: MAPPIT configuration: N-C; pair source set: screen_3
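Note: HEK293T cells with Epo stimulation, STAT-responsive firefly luciferase reporter, fold induction versus unstimulated cells divided by the larger fold induction of two negative controls lacking either bait or prey.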

B1: mfrn (protein)
chain: MNIDDYESLPTTSVGVNMTAGAIAGVLEHVVMYPLDSVKTRMQSLSPPTKNMNIVSTLRTMITREGLLRPIRGASAVVLGAGPAHSLYFAAYEMTKELTAKFTSVRNLNYVISGAVATLIHDAISSPTDVIKQRMQMYNSPYTSVVSCVRDIYKREGFKAFYRAYGTQLVMNLPYQTIHFTTYEFFQNKMNLERKYNPPVHMAAGAAAGACAAAVTTPLDVIKTLLNTQETGLTRGMIEASRKIYHMAGPLGFFRGTTARVLYSMPATAICWSTYEFFKFYLCGLDADQYKSSITGSSEPRKADYVLPRTTDEEQIDQEREAAKEKDTTATLHSAPTSVNASGAIKTVCELSTRPAGPTINLHTRHTDVKSPYERGFST
MAPPIT interaction score (CG4325): -0.276

B2: Jupiter (protein)
chain: MAAYAAFKHVELYNVGKAKKRVLRPPGGGSSDIFGSEMPQTPRNVKNRMASNIFAAEKDNGVKNNVRQGAHRFYFIGDAPRRGQKTVDSHSRLFGEPTRPITPGKNHMKSSIPFGQNTEAVAAQKLLTTNGHYNGKSGSVSSASSSVSSSTENLKMNSGSRSEGNPVTGEGYKVVANEYSQRQESSNGGTPVINKNRIPPGGYSSGLW
MAPPIT interaction score (CG4789): 0.553
MAPPIT interaction score (PVRAP): -1.6

B3: Ndg (protein)
chain: MPTFGSKLLACLLLSSVILVSGQFEHYLDSLRASELYEFEDGSLGSIHLLPKGDSETIVLQLEQPIHFYGEQYEQLYINTNGILTFNSEFPEYLNQPFPLEYASIAAFYSNVDTSFSDEGTSISLFESKEQSILDRASSLVRYAFSSQSEFEARQVIVATWRNVGYFDSKTDRLNTFQVALIANEQSTFVQFIYPDGGLNWLQGETAGLGLPDIRAQAGFVAEDGRFYTLNGSGSENARFLSESTNLGVPGVWLFEVAPIENEQNVRSPDNAESLTESPALALSCQAHAHQCHEKAECHDKAEGYCCVCGSGFYGNGKSCLANDQPIRVTGTLTGELNKQPVSEEAKLQSYVVTSEGRTYTTINPLTPELGAQLRLVLPLLTTVPWLFAKSVGGVANGYQLTGGVYTHVSRLQFDSGENLHVNQTFEGLNYWDQLSVKIEIYGEVPAVAADAVLILPDYVEEYTFERPGELKSVQVLNINITEEQRVLGLQVEQRILYRSCLRDDEADPSATKVLQKISKVALDYVERDQALRIGAMSKVGVTPESNACNDGTADCVENSVCVPYEDTYRCDCYHGFAAQLDERGVEVCLDIDECATGSHVCDENAVCDNTEGGFNCYCTEGFEGNGYRCLSNSTADNIEYPPAVEGQAEPTSEPSPNPSPYPDQGQDQEREREDDQYPQPNPYPYPEEQIPQHPDECYRCSKDADCYQGRCTCHEGFDGDGYTCTNICGHGEVWENGRCEPLLLERHDVDPLCDALGECRCPYGYELSEDSQRCTYVQEFDGERNADLIPCDVDENCHINATCNWYGQELRHICTCQPGFRGDGYNCDPISDDSCAIRPDICDVHADCVYEEHLGKSECQCQAGYTGNGFNCQLAAECQSAEHCGENAFCDDGVCRCQADFERDVSDRCVPAGRCGSVFCGSNAICKWDSAEGVQYCDCLDGYQGDALTGCTSKPLSCHVLNNCGIHATCEPTEDPANYECQCIAGFKGDGYVCIEEQNCLNNPTLCDMNAQCRSTNSGLVCVCNQGFFGNGSLCQERQHQDSDFLIVSQGVMIARVPLNGRNVRPISVAQMAIGLDKDCVEGRVYWGDISTKKIVSTKYDGTDLRPFITTDIESPEGIAIDVISRRLYWADSAKDTIEVASLDDPSLRAVIINKQLVNPRGIAVDPYREKLFWSDWDRESPKIEMSNLDGTGRELLLGKDDVTLPNSLVVLENSGEVCYADAGTKKVECIEPQNRQIRTISNELSYPFGITFTHDQFYWTDWTTKKVEIVDSLGARQTPIQPPFFGSHKMYGMTVVEQHCPQYQSPCQISNGGCTDSRLCLVNRQAPSGKSCKCTSASTGCTVLAPGY
MAPPIT interaction score (CG4860): -0.238

B4: Paris (protein)
chain: MAEICRVCMDISGKLVNIFDARRRTRVSIAEMIAQCTGFEVKRGDLFSEMICPQCYEDVKSAYGIRQTCEESHQFYCRVRDEGIEDALCALLEEEDWEISEDEDARIDSASAADDDGKSDSKKVAFECRECHKKYQRKGTFLRHMRTHMDGQSFPCPYCKRNFRLRVTLKAHMKTHNAAKPYECSHCAKTFAQQSTLQSHERTHTGERPFKCSQCSKTFIKSSDLRRHIRTHGSERPFKCSKCTKTFTRKFHLDNHFRSHTGERPFKCSHCPKAFAMKQHLKQHSRLHLPDRPFRCSHCPKTFRLSSTLKEHKLVHNAERTFKCPHCASFYKQRKTLARHILEIHK
MAPPIT interaction score (CG4360): 0.0302

B5: Prosalpha7 (protein)
chain: MSTIGTGYDLSASQFSPDGRVFQIDYASKAVEKSGTVIGIRGKDAVVLAVEKIITSKLYEPDAGGRIFTIEKNIGMAVAGLVADGNFVADIARQEAANYRQQFEQAIPLKHLCHRVAGYVHAYTLYSAVRPFGLSIILASWDEVEGPQLYKIEPSGSSFGYFACASGKAKQLAKTEMEKLKMDMRTDELVESAGEIIYKVHDELKDKDFRFEMGLVGRVTGGLHLINPSELTEKARKAGDAANKDEDSDNETH
MAPPIT interaction score (CG4707): -0.137

B6: Mst84Db (protein)
chain: MCCGPLGFCGPCSPCGGPCGPCGPCGPCGSCCSPCGSCCAPCGPCGPCGPCCGGCGPCGPCGPCCGPCRPYCGC
MAPPIT interaction score (CG43325): 1.12
MAPPIT interaction score (caup): 0.0255

B7: TfIIA-L (protein)
chain: MALCQTSVLKVYHAVIEDVITNVRDAFLDEGVDEQVLQEMKQVWRNKLLASKAVELSPDSGDGSHPPPIVANNPKSHKAANAKAKKAAAATAVTSHQHIGGNSSMSSLVGLKSSAGMAAGSGIRNGLVPIKQEVNSQNPPPLHPTSAASMMQKQQQAASSGQGSIPIVATLDPNRIMPVNITLPSPAGSASSESRVLTIQVPASALQENQLTQILTAHLISSIMSLPTTLASSVLQQHVNAALSSANHQKTLAAAKQLDGALDSSDEDESEESDDNIDNDDDDDLDKDDDEDAEHEDAAEEEPLNSEDDVTDEDSAEMFDTDNVIVCQYDKITRSRNKWKFYLKDGIMNMRGKDYVFQKSNGDAEW
MAPPIT interaction score (CG4617): -0.0193

B8: Rtca (protein)
chain: MDAEKMLEIDGSYLEGGGQALRNALSLSCILGKPVRVVKIRASRPSPGLSHQHLHGLNLLRDITNADVVGNYLLSSTVEFTPRTILDNTYRVETHTAASITLIYQMALPVLLFAGRPSRLIVSGGTNVDFAPPVEYMQEVLLPNLKHFGVSFDLKVQRYGFYPRGQGRCQLDVQPVTKLNSGKLVAFGRIKSVSGVAYCAGRLPVNIAIDMQQTAQREIHRLWPSQQCSIEPIKHSRQKAFHNGAGILMTVNTTSDVVLGASALGKKRIDGHVLGSEASCQLGDYMRKQVCVDDYMQDQLIIYMALAVGRSTMRTGKLTNHTRTAINVAEQMTGVKFDVAMEPGGQMLVSCKGLGHVNKLI
MAPPIT interaction score (CG4853): 1.6

B9: Tm2 (protein)
chain: MDAIKKKMQAMKLEKDNAIDKADTCENQAKDANSRADKLNEEVRDLEKKFVQVEIDLVTAKEQLEKANTELEEKEKLLTATESEVATQNRKVQQIEEDLEKSEERSTTAQQKLLEATQSADENNRMCKVLENRSQQDEERMDQLTNQLKEARMLAEDADTKSDEVSRKLAFVEDELEVAEDRVRSGESKIMELEEELKVVGNSLKSLEVSEEKANQRVEEFKREMKTLSIKLKEAEQRAEHAEKQVKRLQKEVDRLEDRLFNEKEKYKAICDDLDQTFAELTGY
MAPPIT interaction score (CG46280): 1.5

B10: IntS10 (protein)
chain: MPSQEENELYMVKEAQRLRKSDPCAAMAWIITAKTLYPNAFNLQYEAYLLERDAQNYEEAAKCFSAIATNFQNQHTELWQEINSLTNALRNENETTPEHEFYVKMYKHLTPEVQHNIFMHTINHSADNLERIYIYILMFNKFPKSAITQAPRLLEMLAEGMKTEPDLYQRILVEEVLPMIQNKPPELSPNLACRLYTSSLEFYLRQIMDESDTADAWKNIFKVLMICGQMMGWEPFLPFSKHVNQNVYWEKLVDILSGSPAGSSQVLFYATTLFIYSLHGYIRNCKLRIEDADVTHVLVEGFMEWSPEGDGSEVPSMEPPKFSLTTAISPELSKAFLHAAQCWQLLNTDQFQRDFSQLMLALPLAPWISRFLFDLAIYFGHRDEANKLMADMTTQSSLVQSLQILSLNLMQGSMTLQGFQCILKILSELPTTQGQLLENMSLKGHRHMVFLPLTRSALVQYCVGAIISRLSRKVFEPNVPDRLLGDILVLQQLNLLNDVLLTQQIFNLIKQRKSFNLRTLSTYIINIDLLEELSHIWNSQQEDNFELTSSPNSSGTPTATTVAGGSQSRRIGTRGADKGARDEFRAITRQQIARCNENVITLLANFINQEHLMLAQHIFGISQPVETIVIK
MAPPIT interaction score (CG5062): -0.102
MAPPIT interaction score (slmo): 1.15

B11: nudE (protein)
chain: MESPPMFNSVEDECRYWKERSKQYHKEWTDVKQEYDEFVEQSREMEIEMDATLDQKQSIIKDLTAKLTMFERENESLKLKLESHGIDMSNMEKQLETVKKDRDTMKVYLRQLEQKNDDLERAHRILNESIENFEKMLDQAYEKNALLELEVDEKGLLQEKLQRLMDETRDLKQELNVKSRFTPVVNGTSVPTANDTNTVNSSMNSSASLPNGIVANGELVKHDNAVATRATSVSVNALNGSLVNRNEYNQQHSLKSDGDETEDVPREWSANAAATPLLPAIHTSGAGRTALLLAGCRVVWILQFSVIHKPQIRNPIT
MAPPIT interaction score (CG4884): 0.246

B12: RhoGAP92B (protein)
chain: MKRQFAKIKIAAENLSRSSKSDSKDSELEAIERQVDRYRDTIEKIVRKLPALSGGGGSGSGSSEEQDKRTKKNSHYKIAQALDESAKELPKDMPLQKVLANCGELEKTMAECIIESELETEAKVVRRLKNILDKEIQEISTLKRNVSRTLQEYTSLKRSHEAAIRLEEPAAKVNHIKSQQEECELKLEKERDAWAAQMLELIAKEDEIVSCIRDYVLNQRNYHERALQHVNASLARIQDTIQGTEKSRFGTSLKEHLTSTNREISYIVELCCCCLLEHGLEEEGLLRVGCASTKLRRMKHALEAQHVKTPLPLDYQDPHVIGSILKLYLRELPEPLLTYNLYKDFIRIAERHSEAERKTEIKAILTKLPKENYANLRYLTRFLSIVQQRSALNKMSSQNLAIVMSPNMLWPRIDKSSNAPADYIGQVNSSSAANIIVELLISQWDYFFIGEVEFYLTLQKQKLFVEGKSKSNSSNENLDRNDSEVMESPRYGTLRRQKANAPSPPTTNGNGIIMTTSQTSHRPHAKELFPQQTPEKQEKPAKPPLPNLPQFQSPAASQPTQTQLEPLPPPPVTPAKPVPMTRTQFFGLDNLPSPTADRKSTDSIGSFKLKPDVPQKPLLPKRPTVLGVGVPKADGKSDDEGGTTPTQATIDNGNGSVRFKTEHFLDKLRQENGETNGTREVSSTTKENNHNHDPPATAADQNQQQAQPQVTTPISPNSFQTPKRPTVPAPPPPTNWKSSD
MAPPIT interaction score (CG44837): -0.0901

B13: Pka-R1 (protein)
chain: MSYMMAKTLEEQSLRECEHYIQTHGIQRVLKDCIVQLCVCRPENPVQFLRQYFQKLEREQVKLDASRQVISPDDCEDLSPMPQTAAPPVRRRGGISAEPVTEEDATNYVKKVVPKDYKTMNALSKAIAKNVLFAHLDESERSDIFDAMFPVNHIAGENIIQQGDEGDNFYVIDVGEVDVFVNSELVTTISEGGSFGELALIYGTPRAATVRAKTDVKLWGIDRDSYRRILMGSTIRKRKMYEEFLSRVSILESLDKWERLTVADSLETCSFDDGETIVKQGAAGDDFYIILEGCAVVLQQRSEGEDPAEVGRLGSSDYFGEIALLLDRPRAATVVARGPLKCVKLDRARFERVLGPCADILKRNITQYNSFVSLSV
MAPPIT interaction score (CG4511): 5.21 (active)
